PubChem BioAssay
A number with no mark means an inactive call. No rule for the calls is given here.

Tested on: Aerobactin synthetase IucA (Klebsiella pneumoniae hvKP1)
Test: IucA enzyme inhibition, primary screen, biochemical, Spectrum library (AID 1346200);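 also: 100% = wells without compound and 0% = wells lacking enzyme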
Conditions: malachite green pyrophosphate, A620, at 8 µM, stronger effect = lower value

First: CC(C)[C@@H]1CC[C@@H](C)C[C@H]1OC(=O)c1ccccc1
Second: C[C@]12CCC3c4ccc(OC(=O)c5ccccc5)cc4CCC3C1CCC2=O (some centres undefined)
The activity remaining of the first is higher: 120% for the first, 116% for the second.

Going from `S=c1nc[nH]c2nc[nH]c12` to `Cn1c(=O)[nH]c(=O)c2[nH]cnc21`, the activity remaining falls from 120% to 109%.

First: O=C1OC2(c3ccc(O)cc3Oc3cc(O)ccc32)c2ccccc21
Second: O=c1c(O)c(-c2ccc(O)cc2)oc2ccccc12
The activity remaining of the first is higher: 111% for the first, 104% for the second.

`Oc1c(Cl)cc(Cl)c(Cl)c1Cc1c(O)c(Cl)cc(Cl)c1Cl` and `CC(C)=CCc1c(O)cc2oc(C)cc(=O)c2c1O` are the same in activity remaining: 118% for the first, 118% for the second.

First: CC(C)=CCCC(C)[C@@H]1CC[C@]2(C)C3=C(CC[C@@]12C)C1(C)CC[C@H](O)C(C)(C)C1CC3 (some centres undefined)
Second: COC(=O)[C@]1(C)CC[C@]2(C)CC[C@]3(C)C4=CCc5c(cc(O)c(O)c5C)[C@]4(C)CC[C@@]3(C)C2C1 (some centres undefined)
The activity remaining of the first is higher: 124% for the first, 106% for the second.

Compared with `COc1ccc(-c2cc(=O)c3c(OC)c(OC)c(OC)c(OC)c3o2)cc1`, `COc1ccc(-c2oc3cc(OC)c(OC)c(OC)c3c(=O)c2OC)cc1OC` is lower in activity remaining: 121% for the first, 83.1% for the second.

First: Cc1cc(O)cc(O)c1C(=O)O
Second: O=C(/C=C/c1ccccc1)c1ccc(O)cc1O
The activity remaining of the first is higher: 113% for the first, 96.4% for the second.

Compared with `Cc1cc(NS(=O)(=O)c2ccc(N)cc2)no1`, `Nc1ccc(S(=O)(=O)NC(=O)c2ccccc2)cc1` is lower in activity remaining: 110% for the first, 109% for the second.

Going from `Cc1[nH]c(C)c(Cl)c(=O)c1Cl` to `Cc1cc2cc3c(C)cc(=O)oc3c(C)c2o1`, the activity remaining falls from 121% to 117%.

First: OC[C@H]1O[C@@H](Oc2ccc(O)cc2)[C@H](O)[C@@H](O)[C@@H]1O
Second: COC(=O)C[C@@H]1C2(C)C(=O)[C@@H](CC3=C4CC(O)O[C@@H](c5ccoc5)[C@]4(C)CCC32)[C@H](O)C1(C)C (some centres undefined)
The activity remaining of the first is lower: 115% for the first, 128% for the second.

Compared with `NC(=O)NC1NC(=O)NC1=O` (centres undefined), `CC(=O)NC1SCCC1=O` (centres undefined) is lower in activity remaining: 113% for the first, 112% for the second.

First: C[N+](C)(C)C[C@H](O)CC(=O)[O-]
Second: COc1ccc(OC)c(C(O)CNC(=O)CN)c1 (centres undefined)
The activity remaining of the first is higher: 100% for the first, 99.4% for the second.

Going from `COc1c2c(cc3c1OCO3)C13C=C[C@H](OC)CC1N(C2)CC3O` (some centres undefined) to `C=C[C@H]1CN2CC[C@H]1C[C@@H]2[C@H](O)c1ccnc2ccc(OC)cc12`, the activity remaining rises from 107% to 112%.

Compared with `CO/N=C(\C(=O)NC1C(=O)N2C(C(=O)OCOC(=O)C(C)(C)C)=C(/C=C\c3scnc3C)CSC12)c1csc(N)n1` (centres undefined), `Nc1nc2ncc(CNc3ccc(C(=O)N[C@@H](CCC(=O)O)C(=O)O)cc3)nc2c(=O)[nH]1` is lower in activity remaining: 120% for the first, 91.3% for the second.

First: CO[C@H]1C[C@H](O[C@H]2[C@H](C)[C@@H](OC3O[C@H](C)C[C@H](N(C)C)[C@H]3OC(C)=O)[C@@H](C)C[C@]3(CO3)C(=O)[C@H](C)[C@@H](OC(C)=O)[C@@H](C)[C@@H](C)OC(=O)[C@@H]2C)O[C@@H](C)[C@@H]1OC(C)=O (some centres undefined)
Second: CO[C@H]1/C=C/O[C@@]2(C)Oc3c(C)c(O)c4c(O)c(c(C=NN5CCN(C)CC5)c(O)c4c3C2=O)NC(=O)/C(C)=C\C=C\C(C)[C@H](O)[C@@H](C)[C@@H](O)[C@@H](C)[C@@H](OC(C)=O)[C@@H]1C (some centres undefined)
The activity remaining of the first is higher: 116% for the first, 98.4% for the second.

First: NCc1ccc(S(N)(=O)=O)cc1
Second: O=C1C(=O)c2ccccc2C(O)=C1C1CCC(c2ccc(Cl)cc2)CC1 (centres undefined)
The activity remaining of the first is higher: 114% for the first, 101% for the second.

Compared with `C[C@@H]1CC[C@@]23CCC4(C)[C@@](C=CC5[C@@]6(C)CCC(=O)C(C)(C)C6CC[C@]54C)(OC2=O)C3[C@H]1C` (some centres undefined), `CCC(=O)OCC(=O)C1(OC(=O)CC)C(C)CC2C3CCC4=CC(=O)C=CC4(C)C3(Cl)C(O)CC21C` (centres undefined) is higher in activity remaining: 112% for the first, 119% for the second.

Going from `CC(=O)NC(C(=O)O)C(C)(C)SN=O` (centres undefined) to `CC1=C2[C@H]([C@@H](C)CC[C@@H]2/C=C(\C)C(=O)O)[C@@H](O)C1`, the activity remaining rises from 97% to 116%.

Going from `CC(=O)Oc1cc(C)c2c(c1C(OC(C)=O)OC(C)=O)Oc1c(c(C)c(OC(C)=O)c3c1C(OC(C)=O)OC3=O)OC2=O` (centres undefined) to `COc1cc(OC)c2c(c1Cl)OC1(C2=O)C(O)=CC(=O)CC1C` (centres undefined), the activity remaining rises from 96.1% to 107%.

Molecule `C=C[C@@](C)(O)CCC1C(=C)C[C@H](OC(C)=O)C2C(C)(C)CCCC12C` (some centres undefined) has an activity remaining of 118%.
